About 83,000 compounds went through this panel and 20% of them were active in at least one assay; those are over-represented in the sample as a whole.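 Compound tested at a single concentration for 48 hours in 96-well plates; a percent growth value below 10 was scored as active.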 The source made the active and inactive calls.
Key:
Test in all cases: NCI-60 one-dose screen, 48 h (100 = growth as untreated, 0 = no growth, -100 = all killed)
Settings in all cases: 10 µM unless noted
[1] = system: NCI-H23 lung
[2] = system: NCI-H226 lung
[3] = system: NCI-H322M lung
[4] = system: HOP-62 NSCLC
[5] = system: NCI-H460 lung
[6] = system: HOP-92 NSCLC
[7] = system: 786-0 renal
[8] = system: COLO 205 colon
[9] = system: DU-145 prostate
[10] = system: MALME-3M melanoma
[11] = system: MDA-MB-231 breast
[12] = system: RXF 393 renal
[13] = system: SF-268 CNS
[14] = system: SF-295 CNS
[15] = system: SF-539 CNS
[16] = system: M14 melanoma
[17] = system: K-562 leukemia
[18] = system: A549/ATCC NSCLC
[19] = system: UACC-257 melanoma

Measured: growth

O=C(Nc1cccc(-n2ccc3c(NC(=O)c4ccccc4)nccc32)c1)c1ccc(Cl)c(Cl)c1
active: [1] -31.3% | [3] -61.6% | [4] -82.2% | [5] -67.8% | [6] -31.9% | [7] -93% | [8] -27.7% | [9] -73.3% | [10] -56% | [11] -53.9% | [12] -92.7% | [13] -55% | [14] -69.8% | [15] -71.2% | [16] -83.4%
inactive: [2] 31.1%

COc1ccc(-n2nc(C(=O)Nc3ccc(F)cc3)nc2-c2cc(OC)c(OC)c(OC)c2)cc1
inactive: [1] 92.7% | [2] 79.3% | [3] 78.5% | [4] 87.8% | [5] 98.4% | [6] 91.2% | [7] 83.6% | [8] 102% | [9] 111% | [17] 83.7% | [10] 96.2% | [11] 93.9% | [13] 102% | [15] 88.3% | [16] 110%

ClC1=NC(Cl)C(Cl)=N/C1=N\c1ncn[nH]1 (configuration not stated)
active: [6] -60% | [8] -76.4% | [9] -78.9% | [17] -48% | [10] -64.3% | [12] -64.6%
inactive: [1] 62.8% | [2] 106% | [3] 89.2% | [4] 39.3% | [5] 73.3% | [7] 81.2% | [11] 72.7% | [13] 33.8% | [14] 101% | [15] 67.5% | [16] 39.2%

CCOC(=O)C(CCCCC(NC(C)=O)(C(=O)OCC)C(=O)OCC)(NC(C)=O)C(=O)OCC
inactive: [1] 103% | [2] 105% | [3] 105% | [4] 102% | [5] 103% | [6] 94.9% | [7] 99.4% | [8] 107% | [9] 113% | [17] 108% | [10] 108% | [11] 111% | [12] 102% | [13] 100% | [14] 99.3% | [15] 109% | [16] 105%

O=C(N/N=C/c1ccc([N+](=O)[O-])o1)c1ccc(O)cc1
active: [10] -34.9% | [15] 8.11% | [16] 4.75%
inactive: [1] 41.5% | [2] 89.7% | [3] 65.6% | [4] 30.3% | [5] 18.8% | [6] 103% | [18] 36.9% | [7] 63.4% | [11] 57.9% | [12] 82.5% | [13] 12.6% | [14] 49.8% | [19] 17.1%

N/C(=N\O)c1ncc(-c2ccc(C(F)(F)F)cc2)c(NC2CCCCCC2)n1
active: [1] -78.9% [100 µM] | [2] -42.4% [100 µM] | [3] -95.8% [100 µM] | [4] -74.2% [100 µM] | [5] -64.8% [100 µM] | [6] -89.5% [100 µM] | [7] -91.5% [100 µM] | [8] -58.2% [100 µM] | [9] -96.1% [100 µM] | [17] -60.4% [100 µM] | [10] -92.6% [100 µM] | [11] -66.3% [100 µM] | [12] -67% [100 µM] | [13] -89.4% [100 µM] | [14] -94.7% [100 µM] | [16] -91.9% [100 µM]

COc1ccc(-c2ccc(-c3ccc(C(=N)N)s3)s2)cc1
active: [1] -70.3% | [2] -50.9% | [3] -93.4% | [4] -81.6% | [5] -64.2% | [6] -64.2% | [7] -64.4% | [8] -89.2% | [9] -95.5% | [17] -21.5% | [10] -61.4% | [11] -79.9% | [12] -57.5% | [13] -61.3% | [14] -77.6% | [15] -75.5% | [16] -55.1%

COc1cc(OC)cc(-c2ccc(-c3ccc(C(=N)N)s3)s2)c1
active: [1] -75.7% | [2] -65.3% | [3] -86.7% | [4] -88.1% | [5] -71.6% | [6] -71% | [7] -80.4% | [8] -78.1% | [9] -74.2% | [17] -35.7% | [10] -73.8% | [11] -80.5% | [12] -73.9% | [13] -76.5% | [14] -78.5% | [15] -92.2% | [16] -88.2%

O=C(CCCN1CCC(O)(c2ccc(Br)cc2)CC1)c1ccc(F)cc1
inactive: [1] 68.3% | [2] 99.5% | [3] 81.8% | [4] 64.3% | [5] 76.8% | [6] 98.9% | [18] 73.5% | [7] 69% | [10] 86.8% | [11] 40.7% | [12] 49.8% | [13] 83.4% | [14] 54.7% | [15] 77.8% | [16] 18.6%
active: [19] -21.9%

Source: PubChem BioAssay (NCI)
